The list is not random: actives were taken first. Their share in the collection is about 2.3%.
RGS12 GoLoco inh: blocks human Gai1 binding to RGS12 GoLoco peptide, red readout; P63096; Gai1:RGS12 GoLoco peptide FP, rhodamine, 10 min; Potency, µM (titrated, usually from 61.6 µM), inactives show at the highest dose activity, negative = inhibition, usual class: inhibitors; hit rate 0.44% among 230,000; active = well fitted inhibition curve with a large enough effect, not every such curve was filed as active; inactive = no such curve, though single readings can be large or run the other way; note: potency is the fitted concentration of half-maximal effect; % is set by controls: 0 for no effect and ±100 for the full control effect; nearly all actives have a fitted effect of over 30% in size
Target sequence (P63096 whole entry, looked up): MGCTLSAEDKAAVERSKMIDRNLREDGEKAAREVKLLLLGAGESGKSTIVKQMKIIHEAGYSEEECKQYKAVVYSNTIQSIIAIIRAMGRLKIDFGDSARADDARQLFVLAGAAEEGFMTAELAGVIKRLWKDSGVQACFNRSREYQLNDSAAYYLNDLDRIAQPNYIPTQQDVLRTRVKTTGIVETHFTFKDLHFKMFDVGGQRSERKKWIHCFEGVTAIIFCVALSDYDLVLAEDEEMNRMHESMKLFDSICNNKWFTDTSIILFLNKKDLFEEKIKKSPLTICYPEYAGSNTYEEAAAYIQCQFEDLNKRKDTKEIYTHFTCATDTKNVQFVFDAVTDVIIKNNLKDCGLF
VDR inhibitor: vitamin D3 receptor (human) inhibition | P11473 | hit rate 0.93% among 400,000 | AID 504847 | Potency, µM, inactives show max response, negative = inhibition, most hits filed as inhibitors | VDR-SRC2-3 peptide fluorescence polarization, 2 h; note: potency is the fitted concentration of half-maximal effect; % is set by controls: 0 for no effect and ±100 for the full control effect
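Inhibition of the VDR/SRC2-3 peptide interaction is quantified by fluorescence polarization. Compounds (23 nl, pintool) incubate with the reagents for 2 hours at ambient room temperature.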
HTT cytoprotect: protects HTT-Q103 PC12 cells, measured by ATP. PC12 HTT-Q103 induced, cytoprotection, ATP luminescence, 40 h. Potency, µM (titrated, usually from 56.4 µM), without a hit: cytoprotection (ATP increase), usual class: activators. hit rate 0.14% among 230,000. AID 1471; note: potency is the fitted concentration of half-maximal effect; % of control where 0% means no effect; nearly all actives have a fitted effect of over 45% in size
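Stable PC12 Q103-GFP cells in serum-supplemented, phenol red-free DMEM; induction by tebufenozide at 100 nM final; compound dose series; cell viability quantified luminescently from ATP.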
HTT aggregate: reduces HttQ103-GFP aggregates in PC12 cells; PC12 HttQ103-GFP aggregates, Acumen cytometry, 40 h; Potency, µM (doses to about 46.1 µM), for inactives: top-dose activity change, negative = inhibition, hits mostly inhibitors; hit rate 1.1% among 220,000; AID 1688; note: potency is the fitted concentration of half-maximal effect; % is set by controls: 0 for no effect and ±100 for the full control effect; nearly all actives have a fitted effect of over 60% in size
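Ecdysone-promoter PC12 model expressing HTT exon 1 Q103 fused to GFP, induced by tebufenozide at 100 nM final. Compounds titrated; aggregates sized 1–25 µm scored on a 488 nm laser cytometer.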
FBPA coupling cs: inhibits coupling enzyme system, counter-screen for aldolase hits | activity change, negative = inhibition, % at 58.2 µM, hits read low | coupling enzyme system counterscreen, AmpLite Red fluorescence | hit rate 0.67% among 290,000; in the data active = activity change below about -30%; note: % is set by controls: 0 for no effect and ±100 for the full control effect
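Compounds tested against the coupling enzymes alone at 57.5 uM final; readout was AmpLite Red fluorescence (525/598 nm) after 20 min at RT.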
JMJD2E inh: blocks human JMJD2E demethylase activity; B2RXH2; JMJD2E catalytic domain, FDH-coupled NADH fluorescence (FDH is formaldehyde dehydrogenase); Potency, µM (doses to about 57.1 µM), without a hit: at the highest dose activity change, negative = inhibition, actives largely listed as inhibitors; hit rate 1.6% among 230,000; AID 2147; active = well fitted inhibition curve with a large enough effect, not every such curve was filed as active; inconclusive = small, poorly fitted or top-dose-only effect, or another doubt; inactive = no such curve, though single readings can be large or run the other way;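 note: potency is the fitted concentration of half-maximal effect; 0% = wells with enzyme and -100% = buffer wells without enzyme; nearly all actives have a fitted effect of over 50% in size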
Target sequence (B2RXH2 1-337 limits assumed): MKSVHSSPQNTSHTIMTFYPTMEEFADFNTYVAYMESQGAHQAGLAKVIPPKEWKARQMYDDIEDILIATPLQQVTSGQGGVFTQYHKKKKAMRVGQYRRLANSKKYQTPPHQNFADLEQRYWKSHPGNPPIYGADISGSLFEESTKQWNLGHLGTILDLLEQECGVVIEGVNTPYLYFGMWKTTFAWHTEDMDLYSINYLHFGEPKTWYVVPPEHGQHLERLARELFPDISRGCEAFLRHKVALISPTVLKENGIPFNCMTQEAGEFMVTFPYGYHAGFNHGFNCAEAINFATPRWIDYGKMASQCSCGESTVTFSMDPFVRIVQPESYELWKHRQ
An asterisk follows results filed as active; ? = inconclusive; nt = no result given; ! = not confirmed by another sample; [ ] = another dose, or the depositor's remark. Unless noted, calls come from the whole dose curve; as a rule, active = well fitted curve in the direction sought with a large enough effect; inconclusive = small, poorly fitted or top-dose-only effect, or another doubt; inactive = no such curve, though single readings can be large; an effect the other way counts as inactive or inconclusive.

SMILES	RGS12 GoLoco inh	VDR inhibitor	HTT cytoprotect	HTT aggregate	FBPA coupling cs	JMJD2E inh
COc1cc2ccccc2cc1C(=O)Nc1ccc(C)cc1	nt	-16%	nt	nt	-1	nt
COCCNC(=S)NNc1ccccc1[N+](=O)[O-]	-9%	?	-39%	-4%	-2	-13%
O=C(COC(=O)C1CC2CCCC(C1)C2=O)NNC(=O)c1ccc([N+](=O)[O-])cc1 (stereo unspecified)	nt	-8%	nt	nt	nt	nt
CS(=O)(=O)Cc1cc(N2CCCC2)nc(-c2ccccc2)n1	7%	2%	-12%	-11%	1	-27%
N#C/C(=C\c1c(Oc2ccc(Cl)cc2)nc2ccccn2c1=O)C(=O)NC1CCS(=O)(=O)C1 (stereo unspecified)	nt	50µM*	nt	nt	-4	nt
Cn1cc([N+](=O)[O-])c(C(=O)N(Cc2ccccc2)Cc2ccccc2)n1	-1%	-5%	2.5µM*	24%	1	-7%
OC(CN1CCN(C(c2ccccc2)c2ccccc2)CC1)c1ccc(Br)cc1 (stereo unspecified)	nt	-11%	nt	nt	-2	nt
C=CC[n+]1c(/C=C2\C=Cc3cc(C)ccc3N2CC)ccc2ccccc21	223%	-14%	-125%	3.2µM*	2	?
COCCCNC(=O)c1cc2cc(Br)ccc2oc1=O	1%	-1%	nt	nt	0	5%
Cc1nnsc1C(=O)N/N=C/c1ccc2ccccc2c1O	nt	-4%	-59%[10 µM]	nt	4	22µM*
C=C[C@@H](C1=CC(=O)C(OC)=C(OC)C1=O)c1ccccc1	-8%	4µM*	?	nt	-45*	?
CN(Cc1ccco1)c1ncncc1-c1ccccc1C(F)(F)F	2%	50µM*	27%	nt	2	nt
COC(=O)c1c(C)[nH]c(C)c1-c1ccccc1Cl	-13%	-5%	-15%	8.9µM*	-14	3%
CN(C)c1nccc(N(Cc2ccccc2)Cc2ccccc2)c1C#N	-2%	17%	-13%	-28%	0	?
C=C1C(=O)[C@@]23[C@H](O)C[C@@H]4C(C)(C)CC[C@H](O)[C@]4(C)[C@@H]2C[C@H](O)[C@@H]1[C@H]3O	5%	?	nt	3.2µM*	7	-2%
Cc1ccc(Cl)cc1-n1ncc2c(N3CCC(C)CC3)ncnc21	nt	-5%	nt	nt	nt	nt
CCOc1ccc(NC(=O)CCc2nc3cccnc3n2Cc2ccc(OC)cc2)cc1	nt	-2%	nt	nt	nt	nt
O=C(c1csnn1)N1CCC2(CCCN(c3ncccn3)C2)CC1	7%	3%	6%	nt	2	nt
Cc1ccccc1NC(=S)NCCO	13%	-6%	-28%	3%	2	3%
COc1cc(-c2ccc(-[n+]3nc(-c4ccccc4)nn3-c3ccc([N+](=O)[O-])cc3)c(OC)c2)ccc1-[n+]1nc(-c2ccccc2)nn1-c1ccc([N+](=O)[O-])cc1	nt	1%	-64%	-12%	nt	nt
Cc1ccc(-c2nc3ccc([N+](=O)[O-])cc3[nH]2)cc1	9%	-12%	-13%[10 µM]	10µM*	-31*	8%
COc1ccc(N(CC(=O)Nc2ccc(F)c(F)c2)S(=O)(=O)c2c(C)n[nH]c2C)cc1	nt	7%	nt	nt	nt	nt
CCCOc1ccc(-c2nc(=S)[nH][nH]2)cc1	-6%	89µM*	8%[10 µM]	-13%	11	-3%
CCOC(=O)c1c(NC(=O)c2cc(C)on2)sc(C)c1C	nt	79µM*	nt	nt	nt	nt
COc1ccc2c(c1)[N+](=O)C(/C(C)=N/NC(N)=S)=C(C)[N+]2=O	5%[14.2 µM]	nt	nt	nt	nt	nt
SMILES	RGS12 GoLoco inh	VDR inhibitor	HTT cytoprotect	HTT aggregate	FBPA coupling cs	JMJD2E inh
Cc1cc(-c2ccc(N=Nc3ccc4c(S(=O)(=O)O)cc(S(=O)(=O)O)c(N)c4c3O)c(C)c2)ccc1N=Nc1ccc2c(S(=O)(=O)O)cc(S(=O)(=O)O)c(N)c2c1O	29%	?	26%	-8%	-38*	?
O=C(O)CN1C(=O)/C(=C\c2cccc(OCc3ccccc3F)c2)SC1=S	nt	?	nt	nt	15	nt
Clc1ccc(-c2nnnn2-c2ccc(Cl)cc2)cc1	0%	8%	2%[10 µM]	2%[9.22 µM]	4	-2%
Cc1nc(SCC(=O)Nc2nnc(C(C)C)s2)n[nH]1	nt	1%	nt	nt	0	nt
CCN(CC(=O)NCc1cccs1)C(=O)c1cc(S(=O)(=O)NCc2ccccc2)ccc1C	nt	-11%	nt	nt	nt	nt
Cc1ccc(-n2nnnc2CNC(=O)c2ccccc2S(C)(=O)=O)cc1C	nt	11%	nt	nt	nt	nt
Cc1ccccc1C(=O)c1cccn1CC(=O)NCCCN1CCCCC1	nt	-10%	nt	nt	-1	nt
CCCCNc1cc(C)nc(NCc2ccccc2)n1	15%	-3%	-75%	10µM*	0	3%
CCCCCC[N+](C)(C)CCSSCC[N+](C)(C)CCCCCC	-37%	8.9µM*	10%[10 µM]	-8%[9.22 µM]	-6	-12%
C=Cn1cc[n+](CC(=O)c2cc(C(C)(C)C)c(O)c(C(C)(C)C)c2)c1	nt	-11%	nt	nt	-1	nt
CC(C)Cc1csc(NC(=O)c2ccc(Cl)cc2)c1C(=O)O	7%	1%	11%[10 µM]	22µM*	-19	6%
N#CC(C#N)=Cc1ccc(OC(=O)c2ccccn2)cc1	98%	?	-21%[10 µM]	18%	1	18µM*
O=C(NCCc1ccc(Cl)cc1)c1cnc2sc(N3CCCC3)nn2c1=O	nt	5%	nt	nt	nt	nt
O=C(COc1nnnc2ccccc12)N1CCCc2ccccc21	-1%	-2%	13%[10 µM]	4.5µM*	4	5%
N#CC(C#N)=C(N)/C(C#N)=C/c1cc(O)c(O)c(O)c1	179%	40µM*!	-77%	nt	nt	nt
CCOC(=O)c1c(C(=O)OCC)c(C)n(N2C(=O)CSC2=S)c1C	143%	29%	6%[10 µM]	0.89µM*	18	2%
Cc1c(C)n(CC(O)CNCCO)c2ccccc12 (stereo unspecified)	7%	18%	-34%	26%	0	?
Cc1cc(C)c(S(=O)(=O)NCc2ccc3c(c2)CCN3C(=O)c2ccccc2)c(C)c1	nt	0%	nt	nt	nt	nt
CC1(C)CC(=O)C(C=NCC(N)=O)=C(O)C1	nt	10%	-63%	11µM*	1	?
O=C(NCCCNc1ccc(C(F)(F)F)cc1[N+](=O)[O-])c1ccc(Cl)cc1	nt	-4%	-33%	11µM*	-2	-5%
C=CCOc1ccc(Cl)cc1CNC1CCCC1	12%	-29%	22µM*	-5%	0	12%
C[C@@]12C=Cc3occc3C1CC[C@@]13C[C@@H](CCC12)[C@@](O)(CO)C3 (stereo partly specified)	1%	40µM*	-70%	nt	2	nt
O=C(NNc1c2ccccc2nc2ccccc12)c1ccccc1O	27%	8%	9%[10 µM]	-16%	0	?
O=S(=O)(O)c1ccccc1	1%	nt	-49%	nt	nt	nt

Screens deposited in PubChem BioAssay by National Center for Advancing Translational Sciences (NCATS).
